Laboratory results taken from the supplement of paper PMC8285479.
“And” between values parts separate entries of the source, which are not always exact repeats. Identical values can stand only once. Counter-ions that a name gives are not always drawn. ± gives the standard deviation of the averaged measurements. Whole data set: some 1,900 compounds, median “normalised cell viability (NPI; 0 = phenylarsine oxide control, 1 = DMSO control)” near 1, cut for the lowest 2% near 0.039. This excerpt belongs to a sample that is enriched for the lowest values.

Tested on: NCI-H1944
Experiment: normalised cell viability (NPI; 0 = phenylarsine oxide control, 1 = DMSO control) (fraction of DMSO control); NCI-H1944 is a non-small cell lung cancer line; higher = more viable cells (less compound toxicity)
Settings: 6 days
[1] = glucocorticoid arm: hydrocortisone 2.75 uM co-treatment, compound 1 µM
[2] = glucocorticoid arm: hydrocortisone 2.75 uM co-treatment, compound 5 µM
[3] = glucocorticoid arm: hydrocortisone 2.75 uM pre-treated 2 days and continued, compound 1 µM
[4] = glucocorticoid arm: hydrocortisone 2.75 uM pre-treated 2 days and continued, compound 5 µM
[5] = glucocorticoid arm: vehicle, compound 1 µM
[6] = glucocorticoid arm: vehicle, compound 5 µM
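Note: CTB read-out in 384-well plates, triplicate wells, NPI normalised per plate against 1 µM phenylarsine oxide (0) and 0.1% DMSO (1) controls.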

| SMILES | normalised cell viability [1] | normalised cell viability [2] | normalised cell viability [3] | normalised cell viability [4] | normalised cell viability [5] | normalised cell viability [6] |
| --- | --- | --- | --- | --- | --- | --- |
| CS(=O)(=O)CCNCc1ccc(-c2ccc3ncnc(Nc4ccc(OCc5cccc(F)c5)c(Cl)c4)c3c2)o1 [Lapatinib ditosylate; Lapatinib; Lapatinib Ditosylate] | 0.9643 ± 0.0055 | 0.00258 ± 0.00055 | 0.968 ± 0.014 | 0.0327 ± 0.0022 | 0.947 ± 0.0092 | 0.00168 ± 0.00026 |
| CS(=O)(=O)CCNCc1ccc(-c2ccc3ncnc(Nc4ccc(OCc5cccc(F)c5)c(Cl)c4)c3c2)o1 [Lapatinib Ditosylate (Tykerb)] | 0.945 ± 0.0092 | 0.916 ± 0.017 | 0.981 ± 0.021 | 0.938 ± 0.028 | 0.911 ± 0.02 | 0.868 ± 0.022 |
| C=CC(=O)Nc1ccc2ncnc(Nc3ccc(OCc4cccc(F)c4)c(Cl)c3)c2c1 | 0.905 ± 0.016 | 0.854 ± 0.043 | 0.92 ± 0.014 | 0.93 ± 0.023 | 0.815 ± 0.021 | 0.623 ± 0.016 |
| CCCCC#Cc1nc(N)c2ncn([C@@H]3O[C@H](C(=O)NCC)[C@@H](O)[C@H]3O)c2n1 | 1.01 ± 0.015 | 0.979 ± 0.011 | 1.007 ± 0.0058 | 1.01 ± 0.014 | 1.01 | 1.003 ± 0.0058 |
| O=c1[nH]cc(F)c(=O)[nH]1 [5-Fluorouracil] | 0.98 ± 0.002 | 0.766 ± 0.0085 | 0.981 ± 0.012 | 0.984 ± 0.015 | 0.9837 ± 0.0084 | 0.729 ± 0.03 |
| O=c1[nH]cc(F)c(=O)[nH]1 [5-Fluorouracil; Fluorouracil] | 1.043 ± 0.0058 | 0.706 ± 0.037 | 1.01 ± 0.015 | 0.838 ± 0.011 | 0.971 ± 0.0044 | 0.522 ± 0.032 |
| CN(C(Cc1ccc(OS(=O)(=O)c2cccc3cnccc23)cc1)C(=O)N1CCN(c2ccccc2)CC1)S(=O)(=O)c1cccc2cnccc12 (stereo unspecified) | 1.02 ± 0.011 | 0.993 ± 0.015 | 1.007 ± 0.0058 | 0.974 ± 0.029 | 1.01 | 1.01 |
| CN1CC[C@@H](c2c(O)cc(O)c3c(=O)cc(-c4ccccc4Cl)oc23)[C@@H]1CO | 0.183 ± 0.011 | 0.031 ± 0.004 | 0.601 ± 0.026 | 0.0698 ± 0.0051 | 0.0431 ± 0.0039 | 0.00913 ± 0.002 |
| CN1CC[C@H](c2c(O)cc(O)c3c(=O)cc(-c4ccccc4Cl)oc23)[C@H](O)C1 [Flavopiridol hydrochloride] | 0.0447 ± 0.0058 | 0.0238 ± 0.0012 | 0.066 ± 0.0098 | 0.0883 ± 0.016 | 0.0103 ± 0.0015 | 0.00802 ± 0.0019 |
| CN1CC[C@H](c2c(O)cc(O)c3c(=O)cc(-c4ccccc4Cl)oc23)[C@H](O)C1 [Flavopiridol (Alvocidib)] | 0.0613 ± 0.0073 | 0.0242 ± 0.0072 | 0.109 ± 0.015 | 0.0932 ± 0.025 | 0.0171 ± 0.0043 | 0.00703 ± 0.0012 |
| COc1ccc(CCN(C)CCCC(C#N)(c2cc(OC)c(OC)c(OC)c2)C(C)C)cc1OC (racemic) [(±)-Methoxyverapamil hydrochloride] | 1.007 ± 0.0058 | 0.998 ± 0.039 | 1.01 ± 0.01 | 1.01 ± 0.019 | 0.9847 ± 0.0042 | 0.999 ± 0.018 |
| Cc1cnc(NC(=O)Nc2cc(Br)c(C)cc2OC[C@@H]2CNCCO2)cn1 | 1.03 ± 0.015 | 0.827 ± 0.041 | 1.04 ± 0.015 | 1.04 ± 0.011 | 0.776 ± 0.01 | 0.334 ± 0.027 |
| CCCCCCCCCCCCCCCc1cccc(OCC)c1C(=O)Nc1ccc(Cl)c(C(F)(F)F)c1 | 1.01 ± 0.014 | 1.01 ± 0.011 | 1.01 ± 0.02 | 1.02 ± 0.016 | 0.9997 ± 0.0097 | 1 ± 0.0054 |
| N#C[C@@H]1CCCN1C(=O)CNC12CC3CC(CC(O)(C3)C1)C2 [Vildagliptin (LAF-237)] | 0.994 ± 0.0087 | 1 ± 0.011 | 0.9973 ± 0.0046 | 1.004 ± 0.01 | 0.998 ± 0.012 | 1.01 |
| CN1CCN(S(=O)(=O)c2ccc(-c3cnc(N)c(C(=O)Nc4cccnc4)n3)cc2)CC1 | 1.113 ± 0.011 | 1.2 ± 0.015 | 1.1 ± 0.011 | 1.1 ± 0.021 | 0.743 ± 0.0076 | 0.959 ± 0.021 |
| CS(=O)(=O)N1CCN(Cc2cc3nc(-c4cccc5[nH]ncc45)nc(N4CCOCC4)c3s2)CC1 | 1.02 ± 0.022 | 1.05 ± 0.015 | 1.02 ± 0.011 | 1.05 ± 0.015 | 0.998 ± 0.012 | 1.005 ± 0.0087 |
| COc1ccc(-c2nc(N3CCOCC3)c3sc(CN(C)c4ncc(C(=O)NO)cn4)cc3n2)cn1 | 0.00442 ± 0.0038 | 0.00164 ± 0.00085 | 0.0384 ± 0.044 | 0.00149 ± 0.001 | 0.00371 ± 0.0034 | 0.000104 ± 0.00053 |
| Cc1c(CN2CCN(C(=O)[C@H](C)O)CC2)sc2c(N3CCOCC3)nc(-c3cnc(N)nc3)nc12 | 0.631 ± 0.017 | 0.433 ± 0.034 | 0.59 ± 0.02 | 0.399 ± 0.076 | 0.757 ± 0.035 | 0.552 ± 0.033 |
| C[C@H]1c2cccc(O)c2C(O)=C2C(=O)[C@]3(O)C(O)=C(C(N)=O)C(=O)[C@@H](N(C)C)[C@@H]3[C@@H](O)[C@@H]21 [Doxycycline HCl] | 0.994 ± 0.007 | 0.986 ± 0.026 | 0.9957 ± 0.0031 | 0.99 ± 0.006 | 0.9947 ± 0.0025 | 1 ± 0.015 |
| NCC(O)C1CCCCCCC1 (stereo unspecified) [2-Cyclooctyl-2-hydroxyethylamine hydrochloride] | 0.987 ± 0.012 | 0.971 ± 0.016 | 0.998 ± 0.013 | 0.972 ± 0.02 | 0.9697 ± 0.0015 | 0.9663 ± 0.0085 |
| CCC(=O)NCC[C@@H]1CCc2ccc3c(c21)CCO3 [Ramelteon] | 1 ± 0.018 | 1.01 ± 0.011 | 1.006 ± 0.0069 | 1.01 ± 0.019 | 0.9943 ± 0.009 | 0.9933 ± 0.0061 |
| Nc1nc(Cl)nc2c1ncn2[C@H]1C[C@H](O)[C@@H](CO)O1 [Cladribine] | 0.0575 ± 0.013 | 0.0436 ± 0.0033 | 0.169 ± 0.0085 | 0.1867 ± 0.0011 | 0.0131 ± 0.0023 | 0.0121 ± 0.0031 |
| Nc1nc(Cl)nc2c1ncn2[C@@H]1O[C@H](CO)[C@@H](O)[C@H]1O [2-Chloroadenosine] | 0.998 ± 0.013 | 0.982 ± 0.011 | 0.998 ± 0.011 | 0.974 ± 0.052 | 0.9847 ± 0.0078 | 0.9883 ± 0.0078 |
| Nc1nc(Cl)nc2c1ncn2[C@@H]1O[C@H](CO)[C@@H](O)[C@@H]1F [Clofarabine] | 0.124 ± 0.015 | 0.146 ± 0.0052 | 0.341 ± 0.017 | 0.302 ± 0.017 | 0.0363 ± 0.0032 | 0.0483 ± 0.0032 |
| Nc1ncn([C@H]2C[C@H](O)[C@@H](CO)O2)c(=O)n1 [5-Aza-2'-deoxycytidine; Decitabine] | 1.073 ± 0.0058 | 1.15 ± 0.026 | 1.07 ± 0.01 | 1.1 ± 0.02 | 0.204 ± 0.009 | 0.22 ± 0.021 |
| Nc1nc(Cl)nc2c1ncn2[C@@H]1O[C@H](COP(=O)(O)OP(=O)(O)OP(=O)(O)O)[C@H](O)C1O (stereo partly specified) [2-Chloroadenosine triphosphate tetrasodium] | 0.992 ± 0.0076 | 0.818 ± 0.041 | 0.988 ± 0.018 | 0.917 ± 0.019 | 0.987 ± 0.0044 | 0.981 ± 0.0056 |
| Nc1ncnc2c1ncn2[C@@H]1O[C@H](CO)[C@@H](O)[C@H]1O [Adenosine] | 0.9973 ± 0.0046 | 1.01 ± 0.01 | 0.995 ± 0.015 | 0.987 ± 0.019 | 1 ± 0.015 | 1.003 ± 0.0058 |
| Nc1ncn([C@H]2C[C@H](O)[C@@H](CO)O2)c(=O)n1 [5-Aza-2'-deoxycytidine] | 1.087 ± 0.0058 | 1.12 ± 0.05 | 1.07 ± 0.01 | 1.09 ± 0.015 | 0.581 ± 0.051 | 0.296 ± 0.027 |
| Nc1ncn([C@H]2C[C@H](O)[C@@H](CO)O2)c(=O)n1 [Decitabine] | 1.1 and 1.06 |  | 1.08 and 1.05 |  |  |  |
| CN(C)CCOc1ccc(-c2nc(-c3ccncc3)c(-c3ccc4c(c3)CC/C4=N\O)[nH]2)cc1 | 1.103 ± 0.0058 | 1.16 ± 0.032 | 1.07 ± 0.011 | 1.11 ± 0.021 | 1.013 ± 0.0058 | 1 ± 0.05 |
